# Target: MAPKAPK5
# Assay: pooled miR-30 sensor sort-seq; sequence = guide strand
# Settings: shRNA
# Also: reference of the scale not given here.
row,Sequence,sensor-assay potency score (higher = more potent)
1,TATTCTTCTAAAATGGAAGTTT,-0.731
2,TATCTGTGAATCCACGACCATT,-1.59
3,ATAATCTGAACTATGTTTGGGT,0.519
4,TTGCTCTTCTATCACCTGCTTC,-0.717
5,TTTCTTCGCATATCCTTTGGGA,-0.249
6,TTCAATAATCTGAACTATGTTT,-0.32
7,TAGTCGATCTACTTTATCTGTG,-0.684
8,TAACTGGACCACTAATTCCAGC,-1.31
9,TCTGACTCCACTCTTCCTCTGG,0.0951
10,TATGATGCCAGATTTCTCCTTC,0.745
11,TTAGTCGATCTACTTTATCTGT,-0.383
12,TTTACACAGACTCTAACTGGAC,-0.371

# Target: MARCH9
# Assay: as above
# Settings: shRNA
row,Sequence,sensor-assay potency score (higher = more potent)
1,TTGAAGATGCGGTAGACAGAGG,-1.26
2,TAGCAGAGCTCACAGCTCCAGG,-0.864
3,TACTTGAAGTAGCAGAGCTCAC,-1.11
4,TGCATCTCCTCCTATGTCCTTG,-0.947
5,TGCAAGATTGTATAACCGCAGC,-1.34
6,TATGGCAGCAATCTGGACCTTC,-0.025
7,TGAAAGAGCAGATCCTGTCGTT,0.563
8,ATTTAGGACCTTCCACTGCTGG,-1.22
9,ATACATGCCGTAGCAGATCTGA,-0.925

# From the OligoGym collection
